Most compounds without a hit are left out; they make up all but 5.4% or so of the library.
Mdm2 MdmX PPI = human Mdm2/MdmX binding inhibition | actives 3% (n = 330,000) | SaOS-2 split-luciferase Mdm2/MdmX complementation, luminescence | inhibition, % at 8 µM | AID 485346;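 active = inhibition of at least 50% at 8 µM in the primary screen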
CSC inhib = blocks cancer stem cells | inhibition, % at 7.5 µM | actives 1.1% (n = 300,000) | cancer stem cell-like cells viability, luminescence; in the data active = inhibition above about 75%; inconclusive = no clear call, values can overlap the other calls; tested in HMLE shEcad cells
MPTP block = inhibitors of mitochondrial permeability transition pore | isolated mouse mitochondria, Ca2+ swelling absorbance, 30 min | inhibition, % at 10 µM | actives 1.4% (n = 360,000) | AID 602449;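 active = inhibition of 50% or more, scaled per plate between neutral and stimulator controls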
Calb FLC = affects C. albicans growth with fluconazole. growth inhibition, % (no concentration beside the values). actives 0.57% (n = 300,000). C. albicans CaCi-2 (fluconazole-resistant clinical isolate) + fluconazole, Alamar Blue growth, 48 h. AID 1979;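 active = growth inhibition above about 58% in most replicates, limit read from the data, passing the limit was not always enough; inconclusive = exactly half the replicates above a set limit; inactive = most replicates below a set limit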;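 note: all wells also contain fluconazole at 8 µg/ml as a sub-toxic cotreatment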
SKKanGAS inh = SKKanGAS growth inhibition. S. pyogenes SKKanGAS, kanamycin growth, BacTiter-Glo, 6 h. inhibition, % at 7.5 µM. actives 1.3% (n = 300,000);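 active = mean replicate score, as percent of positive control median, at least 50; inconclusive = mean below 50 but one replicate at or above 50; inactive = mean and every replicate below 50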;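 note: strain carries kanamycin resistance gene driven by streptokinase promoter and grows in 40 µg/ml kanamycin; loss of luminescence reflects streptokinase promoter inhibition or plain growth inhibition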
Beta apoptosis = blocks beta cell apoptosis | INS-1E cytokine-induced death, ATP luminescence, 48 h; percent of positive-control rescue, neutral wells zero | protection from apoptosis, % (concentration not given with the values) | actives 0.8% (n = 300,000) | AID 435005;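 active = Every replicate reaches about 75%, or at least half do and their mean reaches it too, limit read from the data; inconclusive = At least half of replicates reach the limit but their mean does not; inactive = Under half of replicates reach the limit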;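 note: higher means more ATP so stronger rescue from cytokine killing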
Of the large screens only hits and unclear results are named; the others gave an inactive call.

CC(C)(C)c1ccc(OCCCC(=O)NC2=NCCS2)cc1	SKKanGAS inh 62
CCN1CCCC1CNC(=O)Cn1nc(C)n2c(cc3cc(C)ccc32)c1=O (configuration not stated)	none
O=c1c2sccc2nc(SCc2cc(=O)n3cc(Cl)ccc3n2)n1-c1ccc(F)cc1	none
CO/N=C1\CCCc2c(C(=O)NN)sc(SC)c21	none
COc1ccc(OCCSc2ccc(S(=O)(=O)N3CCCC3)cn2)cc1	none (no result: Calb FLC, SKKanGAS inh)
Cc1ccccc1NC(=O)CN1C(=O)NC2(CCCCC2)C1=O	none
COc1ccccc1N1CC(C)(C)C(=O)N(C(=O)c2ccc(Cl)cc2)C1=S	Beta apoptosis 85
CCCC1=NN2C(=N)/C(=C\c3cc(C)n(-c4cc(C)cc(C)c4)c3C)C(=O)N=C2S1	SKKanGAS inh 72
CCc1ccc2oc(-c3ccc(OC)cc3)cc(=Nc3cccc(C(=O)O)c3)c2c1	none
CN1CCN2c3ccccc3Cc3ccccc3C2C1 (configuration not stated)	none (no result: Calb FLC)
O=C(NC1CCCC1)C1C(c2ccc(C(F)(F)F)cc2)=Nc2ccccc2N1C(=O)c1ccco1 (configuration not stated)	none (no result: Mdm2 MdmX PPI, CSC inhib, Calb FLC, SKKanGAS inh, Beta apoptosis)
O=C(CCCN1C(=O)/C(=C/c2ccccc2)SC1=S)NCCCn1ccnc1	CSC inhib 90, Beta apoptosis 121
COc1ccc(-c2sc3ccc(OC)cc3c2C#CCCO)cc1	CSC inhib 99, SKKanGAS inh 97
C#CCOCCOCCOCCNc1nc(N2CCN(C(=O)[C@H](CCCN=C(N)N)n3cc(C(N)[C@@H](C)CC)nn3)CC2)nc(N2CCN(C(=O)[C@H](CCC(=O)O)n3cc([C@@H](N)CCCCN)nn3)CC2)n1 (some centres not stated)	none (no result: Calb FLC, SKKanGAS inh)
COc1cc(NC(=O)C2=C(N3CCOCC3)/C(=C/c3ccc(Cl)cc3)CC2)cc(OC)c1OC	none (no result: Beta apoptosis)
CCCCNc1c(-c2ccc(-c3cccc(Cl)c3)cc2)nc2ccccn12	CSC inhib 97, Beta apoptosis 110
CCSc1nc2sc3c(c2c(=O)[nH]1)CC(C)(CC)OC3 (configuration not stated)	none
Cc1ccc(C(=O)OCC(=O)Nc2ccc3c(c2)OCCO3)cc1C	none (no result: CSC inhib, Calb FLC, SKKanGAS inh, Beta apoptosis)
COc1cccc(N2C(=O)C3NN=C(C(=O)CN4C(=O)c5ccccc5C4=O)C3C2=O)c1 (configuration not stated)	SKKanGAS inh 52
O=C(N/N=C/c1cn(-c2ccccc2)nc1-c1cccs1)c1ccccc1F	none
O=C(CN1C(=O)S/C(=C\C=C\c2ccccc2)C1=O)Nc1ccccc1C(=O)O	SKKanGAS inh 70
O=C(NC1CCCC1)c1cc2cc(Br)ccc2o1	none
CCc1ccc(-n2c(=S)sc3c(=O)n(-c4ccccc4C)c(SCC(=O)O)nc32)cc1	none
CCc1ccccc1NC(=S)N(CCCN1CCN(C)CC1)Cc1cccs1	none
O=[N+]([O-])c1ccc(N/N=C/c2cccc(O)c2O)cc1	CSC inhib 96
COc1ccc(NC(=O)COC(=O)c2c3c(nc4ccccc24)CCCC3)cc1Cl	SKKanGAS inh 61
O=C(C=Cc1cccc(O)c1)c1ccccc1O	none (no result: Mdm2 MdmX PPI, CSC inhib, Calb FLC, SKKanGAS inh, Beta apoptosis)
FC(F)(F)c1ccc(CN2C[C@@H]3C(c4ccccc4)C4(c5cccnc5)CC3(C4)[C@H]2c2ccccc2)cc1 (some centres not stated)	none
O=[N+]([O-])c1ccc(N/N=C/c2ccc[nH]2)cc1	CSC inhib 88 (no result: Mdm2 MdmX PPI, Calb FLC, SKKanGAS inh)
CCOC(=O)C1=C(N)c2ccccc2CC1C1CCCC1 (configuration not stated)	SKKanGAS inh 55
C/C(=N\N1C(=O)CSC1=S)c1ccc(Br)cc1	Calb FLC 73
CCN(CC)c1ccc(C(=O)N/N=C/c2ccccc2OC(F)F)cc1	Calb FLC inconclusive, Beta apoptosis 80
Cc1ccc(-n2c(-c3ccc(Br)cc3)c[n+]3c2CCc2ccc4cccnc4c2-3)cc1	Calb FLC 99, SKKanGAS inh 81, Beta apoptosis 133 (no result: Mdm2 MdmX PPI)
CCOC(=O)C1=C(C)NC2=C(C(=O)c3ccccc32)C1c1ccc([N+](=O)[O-])o1 (configuration not stated)	SKKanGAS inh 57
COC(=O)c1cc(N2CCN(C)CC2)nc2ccccc12	none
Cn1c(SCC(=O)NN2C(=O)NC(C)(c3ccccc3)C2=O)nnc1-c1ccncc1 (configuration not stated)	none (no result: Calb FLC, SKKanGAS inh)
COc1ccc(C2C(C(=O)c3ccc(C)o3)=C(O)C(=O)N2CC2CCCO2)cc1OC (configuration not stated)	none
COc1ccc(Nc2ncnc3ccccc23)c(OC)c1	none
O=c1c2ccccc2nc2n1CCc1c-2[nH]c2ccccc12	CSC inhib 78 (no result: Calb FLC, SKKanGAS inh)

Screening results as filed in PubChem.
